# Assay results taken from PubChem BioAssay (Tox21).
# Where “and” joins values, the source holds several entries; their conditions need not be identical. Equal values may be shown once. Inconclusive results are not listed. Entries that show only a call come without a potency. Calls of active or inactive are those of the source. Unless noted, calls follow the shape of the dose curve; as a rule, active = well fitted curve in the direction sought with a large enough effect in the repeat runs; inconclusive = weak or mixed curves; inactive = no such curve, though single readings can be large; an effect the other way counts as inactive or inconclusive.
# Legend:
# [1] = qHTS assay to identify small molecule antagonists of the retinoid-related orphan receptor gamma (ROR-gamma) signaling pathway - cell viability counter screen (AID 1159520); details: Tet-on RORgamma CHO cells viability, ATP luminescence, 16 h; series mostly up to 92.4 µM; also: nearly all actives have a fitted effect of over 50% in size; also: potency is read from the fitted curve at half-maximal effect
# Procedure, shortened: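 Tet-on ROR gamma CHO cells (1,000/well) were plated 4 hr, given compounds in DMSO for 2 hr at 37 C, then induced with 1 uM final doxycycline for 16 hr. Viability was read as ATP by CellTiter-Glo luminescence after 30 min.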
# [2] = qHTS assay to identify small molecule agonists of the AP-1 signaling pathway (AID 1159526; calls by dose curve; also: potency is read from the fitted curve at half-maximal effect); details: ME-180 AP-1-bla reporter, beta-lactamase FRET ratio, 5 h; series mostly up to 76.8 µM
# [3] = qHTS assay to identify small molecule antagonists of the retinoid acid receptor (RAR) signaling pathway - cell viability counter screen (AID 1159551); details: C3RL4 cells viability, ATP luminescence (CellTiter-Glo), 6 h; series mostly up to 92.4 µM; also: nearly all actives have a fitted effect of over 35% in size; also: potency is read from the fitted curve at half-maximal effect
# Procedure, shortened: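 C3RL4 cells were seeded overnight at 37 C, then treated with compounds plus 1 uM (final) retinol for 6 h at 37 C. Viability was read as ATP by CellTiter-Glo luminescence after 30 min at room temperature.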
# [4] = qHTS assay to identify small molecule antagonists of the estrogen related receptor (ERR) signaling pathway from Tox21 library - cell viability counter screen (AID 1224834); details: ERR reporter cells viability, CellTiter-Fluor, 17.5 h; series mostly up to 92.4 µM; also: nearly all actives have a fitted effect of over 30% in size; also: potency is read from the fitted curve at half-maximal effect
# Procedure, shortened: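 ERR reporter cells were plated 6 h before compound addition, then exposed to test compounds in DMSO for 17.5 h at 37 C. Viability was read as CellTiter-Fluor fluorescence after a 30-minute incubation at 37 C.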
# [5] = qHTS assay to identify small molecule agonists of the AP-1 signaling pathway - cell viability counter screen (AID 1159525; calls by dose curve; also: nearly all actives have a fitted effect of over 55% in size; also: potency is read from the fitted curve at half-maximal effect); details: ME-180 AP-1-bla cells viability, ATP luminescence, 5 h; series mostly up to 76.8 µM
# Procedure, shortened: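 ME-180 AP-1-bla, 2500 cells/well, Opti-MEM + 0.5% dialyzed FBS; overnight 37 °C; cpd 15-pt titration, 5 h 37 °C; CellTiter-Glo 30 min RT; luminescence read; normalised to TOAB and DMSO controls.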
# [6] = molecular target: Retinoic acid receptor RXR-alpha (Homo sapiens) (UniProt P19793); assay: qHTS assay to identify small molecule agonists of the RXR signaling pathway (AID 1159527; calls by dose curve; also: nearly all actives have a fitted effect of over 35% in size); details: HEK293T RXRa-UAS-bla, beta-lactamase ratio, 16 h; series mostly up to 76.8 µM
# Sequence of Retinoic acid receptor RXR-alpha (Homo sapiens) (P19793 whole entry, looked up): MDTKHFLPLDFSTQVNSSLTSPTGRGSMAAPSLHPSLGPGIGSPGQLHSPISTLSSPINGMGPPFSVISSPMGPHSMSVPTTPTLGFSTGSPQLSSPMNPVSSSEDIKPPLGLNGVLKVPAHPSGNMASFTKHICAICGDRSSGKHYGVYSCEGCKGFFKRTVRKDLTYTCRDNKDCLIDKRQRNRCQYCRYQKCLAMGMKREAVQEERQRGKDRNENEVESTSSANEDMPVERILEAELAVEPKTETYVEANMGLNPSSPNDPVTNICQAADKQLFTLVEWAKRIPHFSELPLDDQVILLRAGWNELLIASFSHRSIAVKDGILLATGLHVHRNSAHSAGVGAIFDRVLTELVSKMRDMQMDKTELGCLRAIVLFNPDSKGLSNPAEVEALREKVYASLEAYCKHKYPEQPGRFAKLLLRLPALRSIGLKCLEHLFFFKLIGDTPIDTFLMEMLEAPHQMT
# Procedure, shortened: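 Using 9-cis retinoic acid as the reference agonist, chemicals were tested in HEK 293T cells […] for 16 hr; substrate loading lasted 2 hr at room temperature.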
# [7] = qHTS assay to identify small molecule agonists of the RXR signaling pathway - cell viability counter screen (AID 1159529); details: RXR-alpha-bla HEK293T viability, CellTiter-Glo, 16 h; series mostly up to 76.8 µM; also: nearly all actives have a fitted effect of over 50% in size; also: potency is read from the fitted curve at half-maximal effect
# Procedure, shortened: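 Compounds dissolved in DMSO were pinned onto HEK 293T cells carrying a beta-lactamase reporter under RXR-alpha control and incubated 16 hr. Cytotoxicity was then quantified by CellTiter-Glo luminescence.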
# [8] = qHTS assay to identify small molecule antagonists of the retinoic acid receptor (RAR) signaling pathway (AID 1159552; also: nearly all actives have a fitted effect of over 50% in size; also: potency is read from the fitted curve at half-maximal effect); details: C3RL4 RARE luciferase reporter, retinol-stimulated, 6 h; series mostly up to 92.4 µM
# Procedure, shortened: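 Test chemicals and DMSO controls were pin-transferred onto C3RL4 cells a day after seeding; retinol (1 uM final) followed at once. Luminescent reporter output was quantified after 6 hr of co-incubation and 30 min with detection reagent.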
# [9] = molecular target: Nuclear receptor ROR-gamma (Homo sapiens) (UniProt P51449); assay: qHTS assay to identify small molecule antagonists of the retinoid-related orphan receptor gamma (ROR-gamma) signaling pathway (AID 1159521; also: nearly all actives have a fitted effect of over 50% in size; also: potency is read from the fitted curve at half-maximal effect); details: Tet-on RORgamma CHO cells, RORE-luciferase, 16 h; series mostly up to 92.4 µM
# Procedure, shortened: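 Test compounds were applied to Tet-on RORγ CHO cells 2 h ahead of doxycycline hyclate (1 uM final). Luciferase reporter activity was quantified by luminescence after 16 h at 37 C and 5% CO2.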
# [10] = qHTS assay to identify small molecule antagonists of the vitamin D receptor (VDR) signaling pathway - cell viability counter screen (AID 743225); details: VDR-bla HEK293T viability, CellTiter-Glo luminescence, 16 h; series mostly up to 61 µM; also: nearly all actives have a fitted effect of over 50% in size; also: potency is read from the fitted curve at half-maximal effect
# Procedure, shortened: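 Compounds were pinned onto VDR-bla HEK 293T cells together with 1-alpha,25-dihydroxyvitamin D3 at 3 nM final. After 16 h at 37C and 5% CO2 plus the reporter readout, cell viability was measured by CellTiter-Glo luminescence (30 min, room temperature).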
# [11] = qHTS assay to identify small molecule agonists of the retinoic acid receptor (RAR) signaling pathway (AID 1159553); details: C3RL4 RARE luciferase reporter, agonist, 6 h; series mostly up to 73.3 µM
# Procedure, shortened: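 C3RL4 cells carrying a RARE luciferase reporter were plated overnight at 37 C, then exposed to compounds in DMSO for 6 hr at 37 C and 5% CO2. Luminescence was read 30 min after luciferase reagent addition at room temperature.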
Structure (SMILES),Potency [1],Potency [2],Potency [3],Potency [4],Potency [5],outcome [6],Potency [7],Potency [8],Potency [9],Potency [10],Potency [11]
C[C@]12CC[C@H](O)C[C@H]1CC[C@@H]1[C@@H]2C[C@@H](O)[C@]2(C)[C@@H](C3=CC(=O)OC3)CC[C@]12O,inactive,inactive,inactive,0.77 µM (active),–,–,–,–,–,–,–
Cc1cccc(OP(=O)(Oc2cccc(C)c2)Oc2cccc(C)c2)c1,inactive,inactive,–,inactive,inactive,inactive,inactive,inactive,–,–,–
NC(=O)CCl,inactive,–,inactive,–,inactive,inactive,inactive,inactive,–,–,–
[Cl][Sn]([c]1ccccc1)([c]1ccccc1)[c]1ccccc1,0.411 µM (active),–,4.61 µM (active),1.16 µM (active),10.4 µM (active),–,–,0.092 µM (active),0.082 µM (active),–,–
CCCCOP(=O)(CCCC)OCCCC,inactive,inactive,inactive,inactive,inactive,inactive,–,inactive,–,–,–
CCOP(=S)(OCC)SCS(=O)(=O)CC,inactive,inactive,–,inactive,inactive,inactive,inactive,inactive,–,–,–
N#Cc1ccccc1Cl,inactive,inactive,inactive,inactive,inactive,inactive,inactive,inactive,–,–,–
ClCCN1CCOCC1,inactive,inactive,inactive,inactive,inactive,inactive,inactive,inactive,–,–,–
Fc1ccc(Oc2ccnc3cc(Cl)cc(Cl)c23)cc1,inactive,–,–,inactive,–,–,–,inactive,inactive,inactive,–
Nc1c(Oc2ccccc2)cc(O)c2c1C(=O)c1ccccc1C2=O,inactive,–,–,–,inactive,inactive,inactive,inactive,–,–,–
O=C(Nc1ccc2[nH]ccc2c1)c1cc2cc(F)ccc2n1Cc1cccc(F)c1,48.6 µM (active),–,inactive,61.1 µM (active),27.5 µM (active),–,–,68.6 µM (active),43.3 µM (active),43.6 µM (active),inactive
CC(C)CBr,inactive,inactive,inactive,inactive,inactive,inactive,–,inactive,–,–,–
Cc1ccc(C(=O)Cl)cc1,inactive,–,inactive,inactive,inactive,inactive,–,inactive,–,–,–
O=CC(Br)(Br)Br,7.67 µM (active),7.74 µM (active),–,24.3 µM (active),–,–,–,27.2 µM (active),inactive,48.8 µM (active),–
CNC(C)Cc1ccc2c(c1)OCO2 (stereo unspecified),inactive,–,inactive,inactive,inactive,–,–,inactive,inactive,inactive,–
CC(C)C(=O)Cl,inactive,inactive,inactive,inactive,inactive,inactive,inactive,–,–,–,–
N#Cc1c(-c2ccc(Cl)cc2)[nH]c(C(F)(F)F)c1Br,0.611 µM (active),–,–,–,inactive,–,–,0.545 µM (active),0.137 µM (active),–,–
O=C/C(Cl)=C(/Cl)C(=O)O,48.5 µM (active) and 34.4 µM (active),inactive,inactive,inactive,–,–,inactive,–,13.7 µM (active) and 21.7 µM (active),inactive,–
C[C@@H]1O[C@@H](O[C@@H]2C=C3CC[C@@H]4[C@H](CC[C@]5(C)[C@@H](c6ccc(=O)oc6)CC[C@]45O)[C@@]3(C)CC2)[C@H](O)[C@H](O)[C@H]1O,21.1 µM (active),inactive,inactive,0.0298 µM (active),–,–,–,–,15 µM (active),0.0134 µM (active),inactive
CCCCCCCCCCBr,inactive,–,inactive,inactive,inactive,inactive,inactive,inactive,–,–,–
OC(Cc1ccccc1Cl)(Cn1cncn1)C1(Cl)CC1 (stereo unspecified),inactive,inactive,inactive,–,inactive,inactive,–,inactive,–,–,–
Clc1ccc(CSC(Cn2ccnc2)c2ccc(Cl)cc2Cl)cc1 (stereo unspecified),inactive,–,inactive,15 µM (active),–,–,26.8 µM (active),–,29.8 µM (active),–,inactive
N#CCCC(Br)(C#N)CBr (stereo unspecified),19.3 µM (active),–,68.6 µM (active),–,–,–,38.9 µM (active),21.7 µM (active),21.7 µM (active),–,–
CN(C)S(=O)(=O)N(SC(F)(Cl)Cl)c1ccccc1,5.45 µM (active),–,48.6 µM (active),30.6 µM (active),34.7 µM (active),–,–,–,–,27.5 µM (active),–
